Screening data as filed in PubChem BioAssay.
VP16 counter: inhibits Gal4-VP16 luciferase reporter, ROR gamma counter-screen; Drosophila S2 Gal4-VP16 UAS-luciferase, luminescence, 20 h; Potency, µM (top dose mostly 53.6 µM), without a hit: top-dose activity, negative = inhibition, most hits filed as inhibitors; 310,000 tested, 3.5% active; AID 2546;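 note: Gal4-VP16 expression switched on by copper sulfate through the metallothionein promoter; nearly all actives have a fitted effect of over 50% in size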
TDP1 cell CPT: growth inhibition of DT40 Tdp1-/-;hTDP1 cells with camptothecin (screen for TDP1 inhibitors); chicken DT40 Tdp1-/-;hTDP1 cells + 20 nM CPT, ATP luminescence, 48 h; Potency, µM (doses to about 46.2 µM), for the others: at the highest dose activity change, negative = growth inhibition, actives largely listed as inhibitors; 420,000 tested, 12% active; note: nearly all actives have a fitted effect of over 55% in size
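Chicken DT40 Tdp1-/- cells complemented with human TDP1, 400 cells/well, exposed to compounds plus 20 nM camptothecin for at least 48 h at 37 C; viability read as ATP content by CellTiter-Glo luminescence.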
DT40 TDP1 no CPT: qHTS for Inhibitors of human tyrosyl-DNA phosphodiesterase 1 (TDP1): qHTS in cells in absence of CPT. DT40 Tdp1-/- hTDP1 cells, no CPT, ATP luminescence, 48 h. Potency, µM (doses to about 46.2 µM), for inactives: at the highest dose activity change, negative = growth inhibition, most hits filed as inhibitors. 420,000 tested, 15% active. AID 686978, 2013; note: nearly all actives have a fitted effect of over 55% in size
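Readout: luminescence from CellTiter-Glo after 30 min in the dark at RT. Cells: DT40 Tdp1-/- with stable hTDP1, 400/well. Exposure: compounds alone, ≥48 hr, 37 °C.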
ELG1 DNA repair: ELG1-dependent DNA repair inhibition | HEK293T ELG1-luciferase reporter, luminescence, 16 h; DNA damage induced by 5-fluorouridine | Potency, µM (doses to about 46.1 µM), inactives show top-dose activity change, negative = inhibition, most hits filed as inhibitors | 330,000 tested, 2.3% active | AID 504467; note: nearly all actives have a fitted effect of over 55% in size
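Overnight (16 hr) co-exposure of 2,000 cells/well to 5-fluorouridine and compound at 37 °C preceded detection. Luciferase was quantified via ONE-Glo luminescence; loss of signal denotes inhibition.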
12-LOX inh: inhibitors of human 12S-lipoxygenase ALOX12. AID 1671190. purified 12hLO, xylenol orange hydroperoxide absorbance. P18054. 580,000 tested, 1.1% active. Potency, µM (highest dose often 108 µM), without a hit: top-dose activity change, negative = inhibition, usual class: inhibitors
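Hydroperoxide product was detected by ferrous iron/xylenol orange as the 573 to 405 nm absorbance ratio. Arachidonic acid at 40 uM (final) was turned over for 30 min at room temperature by 150 nM human 12hLO, pH 7.0 Hepes buffer, after 15 min compound preincubation.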
RORg inh: blocks mouse ROR gamma transcriptional activity. P51450. AID 2551. Drosophila S2 Gal4-RORgamma UAS-luciferase reporter, 20 h. Potency, µM (titrated, usually from 53.6 µM), inactives show at the highest dose activity change, negative = inhibition, actives largely listed as inhibitors. 310,000 tested, 5.4% active; note: nearly all actives have a fitted effect of over 60% in size
Target sequence (P51450 whole entry, looked up, the tested form may be a part): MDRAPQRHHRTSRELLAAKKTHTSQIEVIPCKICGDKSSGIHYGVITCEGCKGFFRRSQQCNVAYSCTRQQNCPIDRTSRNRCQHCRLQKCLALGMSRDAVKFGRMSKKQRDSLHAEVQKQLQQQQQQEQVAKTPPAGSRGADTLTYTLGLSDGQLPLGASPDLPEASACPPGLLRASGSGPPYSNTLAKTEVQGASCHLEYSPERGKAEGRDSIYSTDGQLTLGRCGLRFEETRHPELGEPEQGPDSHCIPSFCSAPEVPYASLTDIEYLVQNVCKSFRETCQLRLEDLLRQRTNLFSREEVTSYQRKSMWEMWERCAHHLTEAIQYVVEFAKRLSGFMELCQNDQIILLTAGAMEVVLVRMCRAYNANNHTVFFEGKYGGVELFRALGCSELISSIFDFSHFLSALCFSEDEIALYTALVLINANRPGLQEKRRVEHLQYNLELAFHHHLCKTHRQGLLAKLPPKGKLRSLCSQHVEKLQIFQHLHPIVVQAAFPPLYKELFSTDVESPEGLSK
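Luciferase reporter read in Schneider cells carrying Gal4-RORγ (mouse) and UAS-Photinus luciferase; cells given compound 1 h before 700 uM copper sulfate induction, then incubated 20 h at ambient temperature.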
* marks the source's active call; other numbers are inactive results; ? = inconclusive; / = not tested or not shown; [ ] = dose if it differs, or a comment. Sampled rows, rich in hits. Any-hit rate of the full collection: about 15%. Calls come from the whole dose curve; as a rule, active = well fitted curve in the direction sought with a large enough effect; inconclusive = small, poorly fitted or top-dose-only effect, or another doubt; inactive = no such curve, though single readings can be large; an effect the other way counts as inactive or inconclusive. % is set by controls: 0 for no effect and ±100 for the full control effect; potency is the fitted concentration of half-maximal effect.

SMILES	VP16 counter	TDP1 cell CPT	DT40 TDP1 no CPT	ELG1 DNA repair	12-LOX inh	RORg inh
COc1ccc(C(=O)OCc2ccc(C#N)cc2)c(O)c1	/	/	/	/	0%	/
CCn1c(SCC(=O)NC(C)c2ccc3c(c2)CCCC3)nnc1C1CC1 (centres undefined)	/	/	/	/	11%	/
CCOC(=O)C1CCN(S(=O)(=O)c2cc(Br)cc3c2N(C(=O)C2CC2)CC3)CC1	?	?	-12%	?	-19%	-9%
Cc1ccc(C(=O)N2C(C(=O)NCc3ccccc3)COC23CCN(C(=O)C2CC2)CC3)cc1 (centres undefined)	/	/	/	/	47%	/
CCCOc1ccc(/C=N/NC(=O)c2ccc(Cn3cc([N+](=O)[O-])cn3)o2)cc1	-3%	1%	-19%	?	1%	-1%
Cc1cc(C)cc(N2C(=O)CC(Sc3ccccc3C(=O)O)C2=O)c1 (centres undefined)	-17%	4.1µM*	18µM*	0%	4%	?
CCOc1cccc(C(=O)NNC(=O)C2C3CCC(C3)C2C(=O)O)c1 (centres undefined)	/	/	/	/	4%	/
CCCCOc1ccccc1NC(=O)CC1Nc2ccccc2NC1=O (centres undefined)	?	?	?	?	-8%	10µM*
COc1ccc(C2=NN(C(=O)c3ccccc3)C(c3ccccc3)C2)cc1 (centres undefined)	/	/	/	/	38%	/
O=C(c1ccc(S(=O)(=O)N2CCCCC2)cc1)N1CCN(CCN2C(=O)c3cccc4cccc(c34)C2=O)CC1	?	13µM*	12µM*	3.3µM*	-10%	16%
O=c1n(Cc2cccc(F)c2)c2ccccc2c2nc(-c3ccccc3)nn12	/	?	18µM*	/	-15%	/
CCOc1ccccc1NC(C)C(=O)NC(=O)NC1CCCCC1 (centres undefined)	/	18µM*	-28%	26%	107%	/
CN(Cc1ccccc1)C(=O)c1ncn(Cc2ccccc2)c1C(=O)N(C)Cc1ccccc1	/	?	18µM*	?	4%	/
CN(C1CCCCC1)S(=O)(=O)c1ccc2c(c1)c(=O)c(C(=O)NCCc1ccccc1)cn2C	/	-16%	?	/	?	/
O=C(Cc1cccc(F)c1)N1CCC(Oc2ccccc2-c2nc(C3CC3)no2)C1 (centres undefined)	/	/	/	/	1%	/
COc1ccccc1CN1CCCC(CN(CCN(C)C)C(=O)c2cccnc2)C1 (centres undefined)	/	/	/	/	3%	/
O=C(CCC(F)(F)F)N1CCc2nc(-c3ccc(Cl)cc3)[nH]c2C1	/	/	/	/	28%	/
COc1ccc(C(=O)NCCSCc2ccc(C)cc2)cc1	-1%	-19%	?	-18%	0%	8%
O=C(NCCOc1ccccc1F)c1cccc(S(=O)(=O)N2CCN(c3ccccc3)CC2)c1	/	?	26µM*	?	1%	/
CN(C)C1CCN(c2ccc(C(=O)N3CCC(N4CCOCC4)CC3)cn2)C1 (centres undefined)	/	/	/	/	31%	/
CCNC(=O)/C=C1\NC(C)(C)Cc2c1ccc1ccccc21	10%	?	21µM*	0%	5%	5%
CCN1CCC(NC(=O)C2CC(C)=C(C)CC2C(=O)O)CC1 (centres undefined)	/	/	/	/	-27%	/
N#C/C(=C/c1cccc(O)c1)c1nc2ccccc2o1	/	/	/	/	-33%	/
CC1=C(C(N)=O)C(c2ccccc2F)n2nc(-c3ccc(Cl)cc3)nc2N1 (centres undefined)	/	-15%	-16%	/	?	/
CCOC(=O)N1CCN(C(=O)CCc2c(C)nc3c(c(C)nn3-c3ccc(C)c(C)c3)c2C)CC1	-2%	?	16µM*	7%	-5%	7%
SMILES	VP16 counter	TDP1 cell CPT	DT40 TDP1 no CPT	ELG1 DNA repair	12-LOX inh	RORg inh
CO[C@H]1[C@H](NC(=O)c2cn3ccsc3n2)c2ccccc2C12CCNCC2	/	/	/	/	89%	/
Cc1ccccc1NC(=S)NCCSc1ccc(Cl)cc1	?	?	18µM*	-18%	45µM*	2.2µM*
COc1ccccc1C1=CC(=O)C[C@H](c2ccc3c(c2)OCO3)C1	/	16µM*	18µM*	0%	-25%	/
O=S(=O)(c1ccc(Cl)s1)N1CCN(Cc2ccccc2)CC1	/	?	16µM*	-9%	-4%	-11%[0.365 µM]
COc1ccccc1CNC(=O)CSc1nnc(C)c2c(C)n(-c3ccccc3)nc12	/	21µM*	23µM*	/	-25%	/
CCC(Sc1ccccn1)C(=O)Nc1cccc([N+](=O)[O-])c1 (centres undefined)	?	-12%	?	10%	-3%	16µM*
Cc1cccc(NC(=O)CSc2nc(=O)n(Cc3cccnc3)c3c2CCC3)c1	/	-29%	-30%	/	-22%	/
Cc1cccc(C)c1N=C1C(=O)Nc2ccccc21	18µM*	?	?	?	0%	?
c1ccc(CCc2nn3c(Cn4cnc5ccccc54)nnc3s2)cc1	-5%[0.365 µM]	18µM*	18µM*	-17%	?	43%
CC(C)C(=O)NCCNC(=O)c1cc(-c2ccncc2)nc2ccccc12	/	/	/	/	-67%	/
CCN(c1ccccc1)S(=O)(=O)c1ccc(NC(=O)c2cc(=O)c3ccc(C)cc3o2)cc1	/	/	/	/	-2%	/
CC1(C)N=C(c2ccc(F)cc2)C(=O)N1CC(=O)Nc1ccccc1Cl	/	?	16µM*	/	-20%	/
CC1(C)N=C(N)N=C(N)N1c1ccc(OCC(=O)N2CCOCC2)cc1	/	?	?	/	-10%	/
CCn1c(=O)c2c(nc(-n3nc(C)cc3C)n2CC)n(C)c1=O	/	/	/	/	31%	/
COc1ccc(CNc2nc3ccccc3n2Cc2ccc(Cl)cc2)cc1OC	?	16µM*	13µM*	-13%	?	39%
CC1Oc2ccc(NC(=O)c3ccc(F)cc3F)cc2CN(C2CCCc3ccccc32)C1=O (centres undefined)	/	/	/	/	19%	/
